Results published in PubChem BioAssay (NCATS).
Results filed as inconclusive are left out. Calls of active or inactive are those of the source. Calls come from the whole dose curve; as a rule, active = well fitted inhibition curve with a large enough effect; inconclusive = small, poorly fitted or top-dose-only effect; inactive = flat fitted curve, though single readings scatter.

Columns and labels:
Assay in all cases: Cytotoxic Profiling of Annotated Libraries Using Quantitative High-Throughput Screening (AID 1296008); note: nearly all actives have a fitted effect of over 60% in size
Details in all cases: Five cell lines viability, CellTiter-Glo ATP luminescence, 48-72 h; max response: active compounds read low
[1] = system: CRL-7250
Method in brief: (§1)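 Cytotoxicity was measured as CellTiter-Glo ATP luminescence, read after 10 min at room temperature. Compound treatment of the cells lasted 48 or 72 hr at 37 degrees Celsius in a qHTS format.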

[2] = system: HEK293
Method in brief: as §1

[3] = system: HaCat
Method in brief: as §1

[4] = system: KB-3-1
Method in brief: as §1

[5] = system: NIH3T3
Method in brief: as §1

Measured: max response
% is set by controls: 0 for no effect and ±100 for the full control effect.

CCOc1ccc(NS(=O)(=O)c2ccc(N)cc2)nn1
inactive: [1] 2.59% | [2] | [3] 1.89% | [4] -7.66% | [5] 3.16%

CC1c2ccccc2CN1NC(=O)c1ccc(Cl)c(S(N)(=O)=O)c1 (configuration not stated)
inactive: [1] -8.72% | [2] -4.92% | [3] 0.897% | [4] 8.25% | [5] 2.57%

O=C(O)Cc1ccc(OCCNC[C@H](O)c2ccccc2)cc1
inactive: [1] | [2] -3.07% | [3] 2.67% | [4] -1.64% | [5] 0.971%

C=CC[N+]1([C@H]2C[C@H]3[C@@H]4CC[C@H]5C[C@H](OC(C)=O)[C@@H](N6CCCCC6)C[C@]5(C)[C@H]4CC[C@]3(C)[C@H]2OC(=O)CC)CCCCC1
inactive: [1] -0.558% | [2] 0.459% | [3] 4.73% | [4] | [5] -0.979%

CC(=O)/C=C/C=C1/C2CCC(C2)C1(C)C (configuration not stated)
inactive: [1] -8.75% | [2] -13.1% | [3] -7.21% | [5] -0.501%

Nc1c(NC/C=C\COc2cc(CN3CCCCC3)ccn2)c(=O)c1=O
inactive: [1] -21.7% | [2] -20.2% | [3] -11% | [5] 0.202%

COc1ccccc1N1CCN(CCN2C(=O)CC3(CCCC3)CC2=O)CC1
inactive: [1] -8.79% | [2] | [3] | [4] 1.39% | [5]

COCCc1ccccn1
inactive: [1] -7.75% | [2] -0.362% | [3] | [5]

NS(=O)(=O)c1ccc(N2CCCCS2(=O)=O)cc1
inactive: [1] -11.1% | [2] | [3] | [5]

O=C(O)CCC(=O)OC[C@@H](NC(=O)C(Cl)Cl)[C@H](O)c1ccc([N+](=O)[O-])cc1
inactive: [1] -4.73% | [2] -21.8% | [3] 0.154% | [5] -0.147%

COC(=O)CCCCC(CCSS/C(CCO)=C(\C)N(C=O)Cc1cnc(C)nc1N)SC(C)=O (configuration not stated)
not listed: [4]
inactive: all other assays above

CCO[C@H](Cc1ccc(OCCc2ccc(OS(C)(=O)=O)cc2)cc1)C(=O)O
inactive: [1] -4.09% | [2] -6.35% | [3] | [4] -10.5% | [5] -1.31%

CCOC(=O)Oc1ccc(CCNC(=O)[C@H](CCSC)NC(C)=O)cc1OC(=O)OCC
inactive: [1] | [2] -13% | [3] -20.7% | [5]

Cc1ccc(/C=N/n2c(-c3ccccc3)csc2=S)cc1
inactive: [1] -8.42% | [2] 1.19% | [3] | [4] -9.01% | [5] -3.86%

CCS(=O)(=O)c1ccc(OC)c(C(=O)OC)c1
inactive: [1] 0.361% | [2] | [3] 4.82% | [5]

COc1ccc2cc(C=O)ccc2c1
inactive: [1] 3.03% | [2] 0.484% | [3] | [5] 2.35%

CC(=O)OCC[N+](C)(C)C
inactive: [1] -0.18% | [2] | [3] -14.7% | [5] 3.81%

O=C1Cc2cc(Cl)ccc2N1
inactive: [1] -11.6% | [2] -3.82% | [3] | [5] 3.19%

COc1ccccc1OCC1CNC(=O)O1 (configuration not stated)
inactive: [1] -7.57% | [2] 2.95% | [3] -20.6% | [5]

Clc1ccc2c(c1)Nc1ccccc1S2
inactive: [1] -4.08% | [2] -6.16% | [3] -13.4% | [5]
